From PubChem BioAssay AID588664 (The Scripps Research Institute Molecular Screening Center, 2011)
Out of some 360,000 compounds screened, about 1,400 (0.39%) were called active. No stated cut-off is given here; in the data, active means inhibition above about 5% (passing the limit was not always enough); inactive means the rest. This excerpt belongs to a sample that is enriched for actives.

Target: Tyrosine-protein kinase ABL1 (Homo sapiens) + Ras and Rab interactor 1 (Homo sapiens) (UniProt P00519+Q13671)
Assay: inhibitors of Rin1-Abl protein binding, primary screen, biochemical, TR-FRET (AID 588664)
Conditions: at 7.35 µM, stronger effect = higher value

Chain of Tyrosine-protein kinase ABL1 (Homo sapiens) + Ras and Rab interactor 1 (Homo sapiens) (P00519 whole entry, looked up): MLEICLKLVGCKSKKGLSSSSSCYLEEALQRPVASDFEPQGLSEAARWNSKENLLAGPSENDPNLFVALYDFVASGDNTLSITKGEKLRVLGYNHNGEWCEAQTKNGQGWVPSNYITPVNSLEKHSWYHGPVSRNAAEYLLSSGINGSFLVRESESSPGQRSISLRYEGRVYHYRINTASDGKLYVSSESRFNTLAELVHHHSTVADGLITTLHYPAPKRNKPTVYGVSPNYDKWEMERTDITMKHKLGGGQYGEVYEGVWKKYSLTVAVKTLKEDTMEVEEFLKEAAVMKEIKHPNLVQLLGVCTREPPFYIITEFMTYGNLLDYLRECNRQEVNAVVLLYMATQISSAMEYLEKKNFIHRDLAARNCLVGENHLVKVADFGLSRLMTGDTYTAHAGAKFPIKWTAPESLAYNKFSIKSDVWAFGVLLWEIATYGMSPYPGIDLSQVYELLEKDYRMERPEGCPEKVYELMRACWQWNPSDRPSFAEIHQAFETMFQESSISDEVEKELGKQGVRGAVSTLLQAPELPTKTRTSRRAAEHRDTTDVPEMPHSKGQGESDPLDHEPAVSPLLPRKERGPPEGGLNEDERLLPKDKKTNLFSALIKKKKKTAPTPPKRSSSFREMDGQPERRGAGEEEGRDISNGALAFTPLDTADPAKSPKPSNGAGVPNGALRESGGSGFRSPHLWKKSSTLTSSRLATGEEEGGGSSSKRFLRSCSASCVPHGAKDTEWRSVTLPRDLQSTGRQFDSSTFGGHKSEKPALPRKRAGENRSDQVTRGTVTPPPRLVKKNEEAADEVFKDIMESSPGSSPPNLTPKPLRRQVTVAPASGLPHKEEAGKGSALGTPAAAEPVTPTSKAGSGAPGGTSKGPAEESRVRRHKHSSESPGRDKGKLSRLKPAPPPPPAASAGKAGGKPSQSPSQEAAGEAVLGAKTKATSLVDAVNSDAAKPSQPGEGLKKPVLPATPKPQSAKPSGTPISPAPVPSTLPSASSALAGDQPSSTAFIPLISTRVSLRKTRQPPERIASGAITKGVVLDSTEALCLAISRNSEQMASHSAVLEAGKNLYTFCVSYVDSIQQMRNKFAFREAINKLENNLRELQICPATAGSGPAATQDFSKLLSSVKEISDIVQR
Chain of Tyrosine-protein kinase ABL1 (Homo sapiens) + Ras and Rab interactor 1 (Homo sapiens) (Q13671 whole entry, looked up): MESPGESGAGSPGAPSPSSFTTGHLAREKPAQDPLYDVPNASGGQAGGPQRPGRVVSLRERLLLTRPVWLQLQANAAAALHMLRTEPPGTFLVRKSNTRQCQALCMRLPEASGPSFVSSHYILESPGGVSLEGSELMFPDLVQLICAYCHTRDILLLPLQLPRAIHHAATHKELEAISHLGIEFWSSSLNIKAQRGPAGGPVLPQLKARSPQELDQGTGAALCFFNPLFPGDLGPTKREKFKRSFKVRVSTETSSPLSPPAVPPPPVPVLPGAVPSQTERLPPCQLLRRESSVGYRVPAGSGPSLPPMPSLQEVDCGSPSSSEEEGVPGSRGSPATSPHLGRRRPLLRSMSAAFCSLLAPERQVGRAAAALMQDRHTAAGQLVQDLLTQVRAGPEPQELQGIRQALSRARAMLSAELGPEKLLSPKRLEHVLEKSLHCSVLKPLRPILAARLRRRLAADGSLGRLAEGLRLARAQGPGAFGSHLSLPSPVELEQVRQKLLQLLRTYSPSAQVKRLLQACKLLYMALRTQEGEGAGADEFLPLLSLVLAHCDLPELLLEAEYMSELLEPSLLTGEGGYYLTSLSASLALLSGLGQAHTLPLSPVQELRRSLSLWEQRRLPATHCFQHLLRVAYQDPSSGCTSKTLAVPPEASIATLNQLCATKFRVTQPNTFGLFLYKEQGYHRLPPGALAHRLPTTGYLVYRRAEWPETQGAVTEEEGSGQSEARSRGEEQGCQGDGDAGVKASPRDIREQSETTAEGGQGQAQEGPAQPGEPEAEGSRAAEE

inhibition, active:
CCOC(=O)CN(C(=O)COc1nc(C)cc(C)c1C#N)c1ccc(Cl)cc1 6.34%
CCOC(=O)N1CCN(C(=O)C2CCCN(c3ncnc4c3sc3cccc(F)c34)C2)CC1 (stereo not given) 6.58%
O=C(c1cn(-c2ccccc2)nc1-c1cc2ccccc2oc1=O)N1CCOCC1 8.23%
Oc1c(C(c2ccccn2)N2CCOCC2)ccc2cccnc12 (stereo not given) 27%
CCCn1c(N)c(C(=O)CSc2nnc(-c3cccnc3)n2-c2ccc(C)cc2C)c(=O)[nH]c1=O 12.2%
CC(C)CNS(=O)(=O)c1ccc(C(=O)Nc2ccc3c(c2)OCO3)cc1 12.8%
Cc1nn(-c2ncc(C(F)(F)F)cc2Cl)c(=O)n1-c1ccccc1 7.67%
COC(=O)c1ccc(COC(=O)C2CCN(S(=O)(=O)c3c(Cl)cccc3Cl)CC2)o1 15.2%
CCOc1ccc(-n2c(SCC(=O)NC3CCS(=O)(=O)C3)nnc2-c2cccnc2)cc1 (stereo not given) 5.73%
Cc1ccccc1C(=O)N1CCC(C(=O)Nc2ccc(S(=O)(=O)N(C)C(C)C)cc2)CC1 14.6%
Nc1cc(=O)c2[nH]cnc2[nH]1 16.4%
O=C(Nc1ccc(S(=O)(=O)Nc2ncccn2)cc1)c1cncc(Br)c1 11.3%

inhibition, inactive:
Cc1c(NC(=O)C(C)OC(=O)c2ccccc2O)c(=O)n(-c2ccccc2)n1C (stereo not given) -1.15%
CCOc1cc(C(=S)N2CCOCC2)ccc1O -1.01%
COc1cccc2c(O)cc(=O)n(C)c12 -0.91%
Cc1cccc(N)c1SC1CCCCC1O (stereo not given) -2.16%
CCCS(=O)(=O)Nc1c(C(=O)O)[nH]c2ccccc12 0.58%
O=C(c1ccc(NS(=O)(=O)c2ccc3[nH]c(=O)[nH]c3c2)cc1)N1CCCCC1 2.64%
CC1(C)C=Cc2c(ccc3c2OC[C@@H](c2ccc(O)cc2O)C3)O1 -2.38%
Cc1cc(=O)n2nc(N3CCCC(C(=O)N4CCN(C)CC4)C3)sc2n1 (stereo not given) 1.05%
COC(=O)CN1C(C)=Nc2ccc(Br)cc2C1c1ccccc1 (stereo not given) 0.76%
CCOC(=O)C1CCN(C(=O)COc2cc(C)c(Br)c(C)c2)CC1 -1.96%
Cc1ccc(S(=O)(=O)NCCC(=O)NNC(=O)C2COc3ccccc3O2)cc1 (stereo not given) -0.47%
C=CCN1C(=O)c2ccc(C(=O)N3CCC(C(=O)OCC)CC3)cc2C1=O 2.75%
CCn1c(SCC(=O)Nc2ccc(OC)c(OC)c2)nnc1-c1c[nH]c2ccccc12 3.38%
Cc1c(C(=O)Nc2ccccc2)sc2nc3n(c(=O)c12)CCCCC3 -0.6%
CCOc1cccc(-c2nnc(SCC(=O)NC3CC3)n2C)c1 -0.29%
Cc1noc(C)c1COC(=O)c1cc2ccccc2cc1O 1.08%
O=C1CC2(CCCCC2)Oc2ccc(OCC(=O)N3CCOCC3)cc21 -3.03%
Cc1cc(NC(=O)CSCc2ccccc2C)no1 -2.34%
C=CCn1c(SCC(=O)c2c(N)n(C)c(=O)n(C)c2=O)nc2sc(CC)cc2c1=O -0.41%
C=CCc1cc(C)ccc1OCCCn1ccnc1 0.39%
Cc1ccccc1-c1nnc(SCC(=O)NCc2ccc3c(c2)OCO3)n1C 0.29%
CCc1nnc(NC(=O)C2CCN(C(=O)c3ccccc3C)CC2)s1 -1.24%
CCOC(=O)N1CCN(Cc2oc(CO)cc(=O)c2O)CC1 1.56%
N#C/C(=C\N1CCOCC1)S(=O)(=O)c1ccc(Cl)cc1 0.04%
CCOC(=O)c1c(NC(=O)CN2C(=O)NC3(CCC(C)CC3)C2=O)sc(C)c1CC (stereo not given) 0.02%
CCOC(=O)N1CCN(C(=O)C2CCN(Cc3ccc(OC)cc3OC)CC2)CC1 0.29%
CC12CCC(=O)C=C1CCC1C2C(O)CC2(C)C1CCC2(O)C(O)CO (stereo not given) 4.13%
CN(C)C=NC(=O)c1cccn1-c1ncc(C(F)(F)F)cc1Cl 1.65%
COc1cc(C(=O)N/C(=C\c2cn(C)c3ccccc23)C(=O)N2CCOCC2)cc(OC)c1OC 3.65%
C[C@@H]1CN([C@@H](C)CO)C(=O)CCCn2nncc2CO[C@H]1CN(C)C(=O)Nc1ccc(C(F)(F)F)cc1 -1.77%
C[C@H](NC(=O)[C@@H]1Cc2ccccc2CN1C(=O)OC(C)(C)C)C(=O)NC1CCCC1 -1%
CC(=O)c1cccc(NC(=O)C2CCN(C(=O)c3ccccc3Cl)CC2)c1 -0.65%
Cc1ccc(C)c(NC(=O)CN(C)C(=O)COc2ccc3ccccc3c2)c1 0.05%
CCOc1ccc(S(=O)(=O)N2CCC(C(=O)OCc3ccc(OC)cc3)CC2)cc1 3.73%
O=C(COc1ccc(S(=O)(=O)NCc2ccccc2)cc1)N1CCOCC1 -6.66%
O=C(O)c1cccc2c1C(=O)N(C1CCCC1)C2 -1.46%
CCN(Cc1ccccc1)C(=O)CCS(=O)(=O)c1ccc2c(c1)oc(=O)n2C -4.23%
CC1(C(=O)Nc2cccc3c2CCCC3)CCN1C(=O)C1(c2ccccc2)CC1 (stereo not given) 1.83%
COC(=O)c1ccc(NC(=O)CN(c2ccc(C)cc2)S(=O)(=O)c2c(C)n[nH]c2C)cc1 3.33%
CSc1ncnc2c1ncn2CCCNCC1CCCCC1 -2.89%
CSc1ccc(/C=C/C(=O)NC23CC4CC(CC(C4)C2)C3)cc1 -0.46%
CC(OC(=O)/C=C/c1ccccc1)C(=O)Nc1ccc(C(N)=O)cc1 (stereo not given) 1.19%
CCc1ccc(C(=O)NNC(=O)C2CCN(c3ncnc4sc(C)c(C)c34)CC2)cc1 -0.76%
COc1ccc(NC(=O)C(C)N2c3cccc4cccc(c34)S2(=O)=O)c(OC)c1 (stereo not given) 0.54%
CCOC(=O)COc1nc(C)cc(C(F)(F)F)c1C#N 0.37%
O=c1[nH]nc(Cc2ccccn2)c2ccccc12 1.04%
CC(C)Cn1cnc2c1c(=O)n(CC(O)c1ccccc1)c(=O)n2CC(C)C (stereo not given) 2.26%
C[C@@H]1CN([C@@H](C)CO)S(=O)(=O)c2ccc(-c3ccc(C(=O)N(C)C)cc3)cc2O[C@@H]1CN(C)Cc1ccccc1C(=O)O -1.93%
